From PubChem BioAssay (EPA / NIEHS)
Activity calls are given as the source filed them. How the source made its calls: active means hit-call score of the fitted dose curve at least 0.9, where 1 is the maximum; inactive means score below 0.9.

Columns and labels:
Details in all cases: mRNA level, 48 h; actives raise or lower the signal
[1] = read-out: DNA damage-inducible transcript 3 (DDIT3), DDIT3 (gene 1649); assay: LTEA_HepaRG_DDIT3: Life Technologies and Expression Analysis (LTEA) Assay for DNA damage-inducible transcript 3 (DDIT3) using HepaRG (AID 2283488)
Summary of the method: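 HepaRG plated 48 h, switched to serum-free induction medium, dosed 48 h (100 uM top, half-log, 8 pts, 0.5% DMSO, n=2); RNA isolated; DDIT3 by qRT-PCR; bidirectional curve fit vs DMSO.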

[2] = read-out: Pro-epidermal growth factor (Homo sapiens) (UniProt P01133); assay: LTEA_HepaRG_EGF: Life Technologies and Expression Analysis (LTEA) Assay for Epidermal growth factor (EGF) using HepaRG (AID 2283489)
Summary of the method: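 qRT-PCR readout of EGF transcript after 48 h chemical exposure of HepaRG cells; eight concentrations from 100 uM down in half-log steps, duplicate wells, 0.5% DMSO vehicle. Bidirectional curve fitting against DMSO baseline.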

[3] = read-out: Early growth response protein 1 (EGR1) transcription factor, EGR1 (gene 1958); assay: LTEA_HepaRG_EGR1: Life Technologies and Expression Analysis (LTEA) Assay for Early growth response protein 1 (EGR1) transcription factor using HepaRG (AID 2283490)
Summary of the method: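 Read-out is EGR1 mRNA level by qRT-PCR, normalized to three housekeeping genes and analysed for gain or loss of signal against 0.5% DMSO. Source cells: human HepaRG, treated 48 h at up to 100 uM in half-log dilutions.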

[4] = read-out: Ezrin (EZR), EZR (gene 7430); assay: LTEA_HepaRG_EZR: Life Technologies and Expression Analysis (LTEA) Assay for Ezrin (EZR) using HepaRG (AID 2283491)
Summary of the method: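 Differentiated human HepaRG cells, 48 h after plating, were exposed in serum-free induction medium for 48 hours to eight half-log concentrations up to 100 uM in 0.5% DMSO. EZR mRNA was measured by TaqMan qRT-PCR, normalized to ACTB, GAPDH and POLR2A, and fitted bidirectionally against DMSO.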

[5] = read-out: Cytochrome P450 3A7 (Homo sapiens) (UniProt P24462); assay: LTEA_HepaRG_CYP3A7: Life Technologies and Expression Analysis (LTEA) Assay for CYP3A7 using HepaRG (AID 2283492)
Summary of the method: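 CYP3A7 transcript levels were read by TaqMan qRT-PCR on Fluidigm arrays after 48 h chemical exposure of human HepaRG cells, with housekeeping-gene normalisation. Eight half-log concentrations up to 100 uM in 0.5% DMSO were tested in duplicate.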

[6] = read-out: CYP3A5 (gene 1577); assay: LTEA_HepaRG_CYP3A5: Life Technologies and Expression Analysis (LTEA) Assay for CYP3A5 using HepaRG (AID 2283493)
Summary of the method: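 HepaRG plated 48 h, switched to serum-free induction medium, chemicals added 48 h (max 100 uM, half-log, 0.5% DMSO). RNA isolated; CYP3A5 by TaqMan qRT-PCR. Gain/loss vs DMSO.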

[7] = read-out: Fatty Acid-Binding Protein 1 (FABP1), FABP1 (gene 2168); assay: LTEA_HepaRG_FABP1: Life Technologies and Expression Analysis (LTEA) Assay for Fatty Acid-Binding Protein 1 (FABP1) using HepaRG (AID 2283494)
Summary of the method: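 HepaRG, 48 h post-plating switched to serum-free induction medium, then dosed 48 h (duplicate, 8 pts, ≤100 uM, 0.5% DMSO). RNA → Fluidigm TaqMan qRT-PCR, FABP1 normed to ACTB/GAPDH/POLR2A. Bidirectional curve fit vs DMSO.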

[8] = read-out: Cytochrome P450 4A22 (Homo sapiens) (UniProt Q5TCH4); assay: LTEA_HepaRG_CYP4A22: Life Technologies and Expression Analysis (LTEA) Assay for Cytochrome P450 4A22 (CYP4A22) using HepaRG (AID 2283495)
Summary of the method: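 HepaRG, 48 h post-plating -> serum-free induction medium; dosed 48 h, duplicate, 8 conc. (100 uM top, half-log), 0.5% DMSO. Readout: CYP4A22 mRNA by qRT-PCR, ACTB/GAPDH/POLR2A normalization; gain/loss fit relative to DMSO.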

[9] = read-out: Cytochrome P450 7A1 (Homo sapiens) (UniProt P22680); assay: LTEA_HepaRG_CYP7A1: Life Technologies and Expression Analysis (LTEA) Assay for Cytochrome P450 7A1 (CYP7A1) using HepaRG (AID 2283496)
Summary of the method: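 HepaRG cells plated 48 h, then switched to serum-free induction medium and exposed in duplicate for 48 h to 8-point half-log series from 100 uM in 0.5% DMSO. CYP7A1 mRNA by qRT-PCR (TaqMan), normalized to ACTB/GAPDH/POLR2A; bidirectional fit versus DMSO.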

[10] = read-out: Glutathione S-Transferase (GSTA2), GSTA2 (gene 2939); assay: LTEA_HepaRG_GSTA2: Life Technologies and Expression Analysis (LTEA) Assay for Glutathione S-Transferase (GSTA2) using HepaRG (AID 2283497)
Summary of the method: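 HepaRG, 48 h dosing, 8-pt half-log CRC from 100 uM, 0.5% DMSO vehicle, n=2; RNA → Fluidigm TaqMan qRT-PCR; GSTA2 vs ACTB/GAPDH/POLR2A; gain/loss fit vs DMSO.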

[11] = read-out: Glutamate-cysteine ligase catalytic (GCLC), GCLC (gene 2729); assay: LTEA_HepaRG_GCLC: Life Technologies and Expression Analysis (LTEA) Assay for Glutamate-cysteine ligase catalytic (GCLC) using HepaRG (AID 2283498)
Summary of the method: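 Read-out is GCLC transcript level by Fluidigm-based TaqMan qRT-PCR, normalized to three housekeeping genes and fitted in both directions relative to 0.5% DMSO. Human HepaRG cells received chemicals for 48 h, up to 100 uM.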

[12] = read-out: growth arrest and DNA damage 45 (GADD45G), GADD45G (gene 10912); assay: LTEA_HepaRG_GADD45G: Life Technologies and Expression Analysis (LTEA) Assay for growth arrest and DNA damage 45 (GADD45G) using HepaRG (AID 2283499)
Summary of the method: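 HepaRG, 48 h exposure, top 100 uM, half-log 8-point series, 0.5% DMSO vehicle, duplicates. Readout: GADD45G transcript by qRT-PCR (Fluidigm array), housekeeping-normalised (ACTB/GAPDH/POLR2A). Bidirectional curve fit vs DMSO baseline.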

[13] = read-out: Glutamate-cysteine ligase regulatory (GCLM), GCLM (gene 2730); assay: LTEA_HepaRG_GCLM: Life Technologies and Expression Analysis (LTEA) Assay for Glutamate-cysteine ligase regulatory (GCLM) using HepaRG (AID 2283500)
Summary of the method: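 Cells were plated, cultured 48 h, switched to serum-free induction medium, then dosed in duplicate for 48 h at eight half-log concentrations up to 100 uM. RNA was then profiled by qRT-PCR; gain or loss versus DMSO was fitted.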

[14] = read-out: Glutathione S-transferase M3 (GSTM3), GSTM3 (gene 2947); assay: LTEA_HepaRG_GSTM3: Life Technologies and Expression Analysis (LTEA) Assay for Glutathione S-transferase M3 (GSTM3) using HepaRG (AID 2283501)
Summary of the method: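 qRT-PCR read-out of GSTM3 transcript, normalized to three housekeeping genes, from human HepaRG cells after 48 h chemical exposure. Eight-point half-log series, top 100 uM, 0.5% DMSO vehicle; gain or loss fitted relative to DMSO baseline.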

[15] = read-out: Heat shock 70 kDa protein 1 (HSPA1A), gene 3303; assay: LTEA_HepaRG_HSPA1A: Life Technologies and Expression Analysis (LTEA) Assay for Heat shock 70 kDa protein 1 (HSPA1A) using HepaRG (AID 2283502)
Summary of the method: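 Readout is HSPA1A transcript level by microfluidic qRT-PCR, normalized to three housekeeping genes and analysed for gain or loss of signal relative to 0.5% DMSO. Human HepaRG cultures received test chemicals for 48 h at up to 100 uM.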

[16] = read-out: Hypoxia-inducible factor 1-alpha (Homo sapiens) (UniProt Q16665); assay: LTEA_HepaRG_HIF1A: Life Technologies and Expression Analysis (LTEA) Assay for Hypoxia-inducible factor 1 (HIF1A) Trancription factor using HepaRG (AID 2283503)
Summary of the method: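 Differentiated HepaRG cells in serum-free induction medium exposed 48 h, in duplicate, to 8-point half-log series from 100 uM in 0.5% DMSO. HIF1A mRNA measured by TaqMan qRT-PCR, normalized to ACTB/GAPDH/POLR2A, fitted bidirectionally versus DMSO.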

[17] = read-out: 3-Hydroxy-3-Methylglutaryl-CoA Synthase 2 (HMGCS2), HMGCS2 (gene 3158); assay: LTEA_HepaRG_HMGCS2: Life Technologies and Expression Analysis (LTEA) Assay for 3-Hydroxy-3-Methylglutaryl-CoA Synthase 2 (HMGCS2) using HepaRG (AID 2283504)
Summary of the method: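 qRT-PCR read-out of HMGCS2 transcript, normalised to three housekeeping genes, in HepaRG cells after 48 h chemical exposure. Eight-point curves from 100 uM, half-log dilutions, 0.5% DMSO vehicle; gain or loss fitted relative to DMSO baseline.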

[18] = read-out: HGF (gene 3082); assay: LTEA_HepaRG_HGF: Life Technologies and Expression Analysis (LTEA) Assay for Hepatocyte Growth Facto (HGF) using HepaRG (AID 2283505)
Summary of the method: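 HepaRG, 48 h dosing, 8-pt half-log series from 100 uM in 0.5% DMSO, duplicates. Readout: TaqMan qRT-PCR of HGF mRNA, housekeeping-normalized; bidirectional curve fit vs DMSO baseline.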

[19] = read-out: Insulin Like Growth Factor 1 (IGF1), IGF1 (gene 3479); assay: LTEA_HepaRG_IGF1: Life Technologies and Expression Analysis (LTEA) Assay for Insulin Like Growth Factor 1 (IGF1) using HepaRG (AID 2283506)
Summary of the method: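 HepaRG, plated 48 h, then switched to serum-free induction media; test chemical 8-pt half-log from 100 uM (0.5% DMSO), duplicate, 48 h. Lysis in RLT, TaqMan qRT-PCR, norm. ACTB/GAPDH/POLR2A. Bidirectional fit vs DMSO.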

[20] = read-out: Intercellular Adhesion Molecule 1 (ICAM1), ICAM1 (gene 3383); assay: LTEA_HepaRG_ICAM1: Life Technologies and Expression Analysis (LTEA) Assay for Intercellular Adhesion Molecule 1 (ICAM1) using HepaRG (AID 2283507)
Summary of the method: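 HepaRG, 48 h exposure, 8-pt half-log series from 100 uM, 0.5% DMSO vehicle, duplicates. Readout: TaqMan qRT-PCR mRNA, housekeeping-normalized (ACTB/GAPDH/POLR2A). Bidirectional curve fit vs DMSO baseline.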

Measured: AC50

Sequence of Cytochrome P450 3A7 (Homo sapiens) (P24462 whole entry, looked up): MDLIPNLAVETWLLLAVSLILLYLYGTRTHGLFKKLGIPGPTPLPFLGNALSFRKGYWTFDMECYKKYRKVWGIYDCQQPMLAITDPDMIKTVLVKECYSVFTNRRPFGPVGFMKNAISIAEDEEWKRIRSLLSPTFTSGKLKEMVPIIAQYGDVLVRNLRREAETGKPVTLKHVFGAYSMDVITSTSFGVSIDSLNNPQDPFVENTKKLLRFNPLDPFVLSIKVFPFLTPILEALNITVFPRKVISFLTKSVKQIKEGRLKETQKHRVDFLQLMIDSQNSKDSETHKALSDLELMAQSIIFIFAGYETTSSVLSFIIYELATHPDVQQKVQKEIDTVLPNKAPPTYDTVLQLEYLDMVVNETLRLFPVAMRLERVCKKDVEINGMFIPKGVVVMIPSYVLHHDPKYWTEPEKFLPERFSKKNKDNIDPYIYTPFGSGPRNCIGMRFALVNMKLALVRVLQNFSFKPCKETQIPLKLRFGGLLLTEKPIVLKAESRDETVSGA
Sequence of Hypoxia-inducible factor 1-alpha (Homo sapiens) (Q16665 whole entry, looked up): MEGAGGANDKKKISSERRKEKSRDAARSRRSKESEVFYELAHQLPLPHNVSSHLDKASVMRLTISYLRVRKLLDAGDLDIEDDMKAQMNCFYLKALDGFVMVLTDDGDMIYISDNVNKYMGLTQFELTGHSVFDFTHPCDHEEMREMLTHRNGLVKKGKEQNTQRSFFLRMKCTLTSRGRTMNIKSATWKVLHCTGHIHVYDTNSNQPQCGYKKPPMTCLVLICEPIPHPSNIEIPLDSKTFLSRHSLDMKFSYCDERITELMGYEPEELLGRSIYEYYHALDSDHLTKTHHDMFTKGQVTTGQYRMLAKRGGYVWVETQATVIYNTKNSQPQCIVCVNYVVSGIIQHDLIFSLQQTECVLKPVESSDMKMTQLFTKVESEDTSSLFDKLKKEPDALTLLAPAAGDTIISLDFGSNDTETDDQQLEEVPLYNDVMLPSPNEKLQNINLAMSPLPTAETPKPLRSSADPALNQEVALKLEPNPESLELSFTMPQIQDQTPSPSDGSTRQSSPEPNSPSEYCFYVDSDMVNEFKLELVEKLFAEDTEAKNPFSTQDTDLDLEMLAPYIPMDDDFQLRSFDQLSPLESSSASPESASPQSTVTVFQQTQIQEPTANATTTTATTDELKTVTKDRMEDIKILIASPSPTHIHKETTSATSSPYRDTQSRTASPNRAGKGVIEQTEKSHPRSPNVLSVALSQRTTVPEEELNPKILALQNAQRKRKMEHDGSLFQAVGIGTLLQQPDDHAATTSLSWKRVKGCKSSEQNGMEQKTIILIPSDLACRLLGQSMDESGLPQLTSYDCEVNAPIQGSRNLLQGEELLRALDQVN

NC(=O)N(O)[C@@H]1C=C[C@H](Oc2cccc(Oc3ccc(F)cc3)c2)C1
active: [1] 35.1 µM | [3] 12.7 µM | [5] 33.7 µM | [7] 74.2 µM | [8] 25.6 µM | [9] 74.2 µM | [10] 51 µM | [13] 50 µM | [15] 82.6 µM | [16] 78.7 µM | [17] 40.6 µM | [19] 37.9 µM | [20] 37.3 µM
inactive: [2] | [4] | [6] | [11] | [12] | [14] | [18]

CC[C@H](C)[C@@H](C(=O)O)n1sc2ccccc2c1=O
active: [16] 0.372 µM
inactive: all other assays above

C=C(C)C(=O)OCCC(F)(F)C(F)(F)C(F)(F)C(F)(F)C(F)(F)C(F)(F)F
inactive: all assays above

CCCCCCCCCCCCN1CCCC1=O
inactive: all assays above

COCC(C)OCC(C)O (stereo not given)
inactive: all assays above

CCCCCCCCCCCCc1ccccc1S(=O)(=O)O
inactive: [3] | [4] | [6] | [11] | [12] | [14] | [18]
active: [1] 62.1 µM | [2] 50 µM | [5] 88 µM | [7] 66.4 µM | [8] 79.6 µM | [9] 93.7 µM | [10] 80.3 µM | [13] 50 µM | [15] 13 µM | [16] 14.4 µM | [17] 83.1 µM | [19] 38.9 µM | [20] 82.1 µM
